# From PubChem BioAssay (NCI)
# Compounds without any hit were thinned out: in the full panel of roughly 79,000, 15% have a hit. Unmarked numbers belong to inactive results. Activity calls are given as the source filed them. Cut-off read from the data, not from the text of the source: active = growth inhibition above about 70%; inactive = the rest.
# Assays:
# [1] = NCI Yeast Anticancer Drug Screen. Data for the rad50 strain (AID 155);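 note: 0% = growth of vehicle-only cultures of the same strain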; conditions: S. cerevisiae rad50 strain growth inhibition; at 50.0 µM; hits give high values
# Method in brief: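 Genetically altered yeast (DNA repair pathway); compound treatment; growth inhibition vs vehicle ctrl.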
# [2] = NCI Yeast Anticancer Drug Screen. Data for the mec2-1 strain (AID 157); conditions: S. cerevisiae mec2-1 strain, at 50.0 µM, hits give high values
# Method in brief: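 mec2-1 yeast strain, carrying an alteration in DNA damage repair or cell cycle control, was exposed to compounds; growth inhibition was measured relative to vehicle-treated controls.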
# [3] = NCI Yeast Anticancer Drug Screen. Data for the sgs1 mgt1 strain (AID 161);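 note: 0% = growth of cultures given vehicle only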; conditions: S. cerevisiae sgs1 mgt1 strain, at 50.0 µM, hits give high values
# Method in brief: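 Percent growth inhibition was derived by comparing compound-exposed mutant yeast with vehicle-exposed cultures. The strain carries alterations in DNA damage repair.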
# [4] = NCI Yeast Anticancer Drug Screen. Data for the cln2 rad14 strain (AID 165);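 note: 0% = growth equal to vehicle treated cultures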; conditions: S. cerevisiae cln2 rad14 strain, at 50.0 µM, hits give high values
# Method in brief: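 Yeast carrying cln2 and rad14 alterations (cell cycle control and DNA damage repair) were exposed to compounds. Growth inhibition was measured against vehicle-treated controls.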
# [5] = NCI Yeast Anticancer Drug Screen. Data for the bub3 strain (AID 167); conditions: S. cerevisiae bub3 mutant strain, at 50.0 µM, hits give high values
# Method in brief: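 Yeast carrying a defined mutation is treated with each compound, and growth is compared with that of vehicle-exposed cells to give inhibition.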
# [6] = NCI Yeast Anticancer Drug Screen. Data for the mlh1 rad18 strain (AID 175); conditions: S. cerevisiae mlh1 rad18 strain growth inhibition; at 50.0 µM; hits give high values
# Method in brief: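 Growth inhibition of the yeast strain was measured after compound exposure and expressed relative to vehicle-treated controls. The strain carries defined defects in DNA damage repair.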
Structure (SMILES),growth inhibition [1],growth inhibition [2],growth inhibition [3],growth inhibition [4],growth inhibition [5],growth inhibition [6]
CC(CN1CCCCC1)SSC(C)CN1CCCCC1 (centres undefined),41.8%,14.9%,27%,-29.1%,11.5%,44.2%
CC1(C)CC23C4COC(=O)C2CCC1C3CC4=O (centres undefined),-7.25%,-18.1%,20.4%,-0.7%,-0.25%,-21.4%
OC1CCCNC1 (centres undefined),16.9%,-4.5%,21.1%,18.1%,14.5%,30.2%
NC(=Nc1ccc(S(=O)(=O)Nc2cnccn2)cc1)/N=C(/N)Nc1ccc(Br)cc1,4.2%,3.9%,15.7%,-4.65%,-5.65%,27.1%
Fc1ccc(/C=C/c2ccc(/C=C/c3ccc(F)cc3)nn2)cc1,18.4%,-4.2%,7.8%,-13.1%,5.15%,-1.5%
O=C(C#Cc1ccccc1)[O][Sn]([c]1ccccc1)([c]1ccccc1)[c]1ccccc1,99% (active),99.2% (active),99.4% (active),99.2% (active),99.1% (active),99.2% (active)
CCC(CC)C(=O)NCC(=O)NO,2.25%,2.85%,1%,-36%,0.6%,9.15%
CCN(CC)CCNC(=O)c1ccc(C)c(OCc2ccccc2)c1[N+](=O)[O-],-9.4%,-9.25%,26.6%,-26.8%,34.8%,-19.6%
O=C(NNC(=O)c1ccc2ccccc2n1)c1ccc2ccccc2n1,5.2%,2.45%,12.3%,9.8%,0.2%,16.6%
O=C(/C=N\O)c1ccncc1,-13.8%,-16.9%,-30.8%,-16.1%,-8.65%,-35.7%
COc1ccc(CCC(C)(O)c2ccccc2)cc1 (centres undefined),11.7%,-1.35%,11.2%,-1.05%,41.9%,-2.55%
CC(=O)O[C@H]1CC[C@@]2(C)C(=CC[C@H]3[C@@H]4CC[C@H](c5cc(C(F)(F)F)n(C(C)=O)n5)[C@@]4(C)CC[C@@H]32)C1,11.3%,-6.7%,-40.6%,2.55%,-19.6%,12.4%
CCCN(CCC)C(=O)c1c(Cl)c2cccnc2n2c(C)cnc12,5.35%,19.7%,26.6%,18.7%,15.1%,31.3%
Nc1ccnc2n[nH]nc12,-3.7%,-2%,-19.1%,-9.05%,5.05%,-26.8%
N=C1C(=O)C(=N)c2ccccc2-c2ccccc21,-31%,-48.8%,-14.7%,-0.05%,-36.6%,-23.9%
CC(NC(=O)C(CSCc1ccccc1)NC(=O)OCc1ccccc1)C(=O)OCc1ccccc1 (centres undefined),-38%,-9.7%,-11.2%,24.4%,-3.05%,10.8%
CCOc1ccccc1C(=O)N(CC)CC,-8.55%,-3.2%,-4.6%,-5.85%,-9.8%,-5.65%
COC(=O)/C(=N\N)C(C(=O)C(=O)Nc1cc(Cl)ccc1Cl)c1nc2ccc([N+](=O)[O-])cc2[nH]c1=O (centres undefined),13.1%,6.6%,-6.15%,-20.2%,25.9%,12.7%
CCCCCCCCCCCCCCCC/C(C(=O)OC)=C(/O)C(=O)OCC,-4.7%,-12.1%,-3.65%,-67%,-1.2%,-5.75%
CC1(C(Cl)(Cl)Cl)C=C/C(=N\O)C(Cl)=C1 (centres undefined),-2.3%,-10.7%,-1.9%,4.95%,-8.9%,-7.75%

Structure (SMILES),growth inhibition [1],growth inhibition [2],growth inhibition [3],growth inhibition [4],growth inhibition [5],growth inhibition [6]
CC(=O)Nc1cc2cc(NS(=O)(=O)c3cc(C(F)(F)F)cc(C(F)(F)F)c3)ccc2oc1=O,0%,-10.2%,-4.9%,17.4%,-9.95%,10.9%
COc1ccc2[nH]c(=O)c(C(C)=O)c(O)c2c1,3%,6.95%,6.15%,1.6%,7.15%,7.85%
CCOC(=O)NNC(=O)C1CSC(c2ccccc2)N1C(C)=O (centres undefined),-52.5%,-13.4%,-27.1%,10.5%,1.85%,-22.3%
CCCCNc1nc(SC)nc2nc[nH]c12,-9.35%,-9.65%,-41.1%,-21.2%,-26.4%,-3.9%
Nc1nc2c(C(=O)c3ccco3)nnn2c2cccc(Cl)c12,10.7%,-2.7%,11.6%,11.2%,8.95%,5.85%
COc1cc([N+](=O)[O-])c(C)cc1Br,3.55%,3.75%,4.45%,-18.3%,-10.5%,9.45%
CC1Cc2ccc(OCC(O)CO)cc2C1=O (centres undefined),7.35%,1.8%,11.1%,15.1%,-0.2%,1.7%
Nc1nc(SCc2ccccc2)c2ncn(C3CC(O)C(CO)O3)c2n1 (centres undefined),0.05%,-1.2%,3.1%,-99.5%,-1.45%,-6.15%
NC(=O)NC1=NCCC(=O)N1CCc1c[nH]c2ccccc12,51.3%,75.9% (active),84.2% (active),78.5% (active),77.7% (active),88% (active)
CC(=O)CC(=O)Nc1ccc(Cc2ccc(NC(C)=O)cc2)cc1,8.3%,9.8%,10%,5.55%,2.8%,21.8%
C=C1CC(C)(Cn2cnc3c(=O)[nH]cnc32)OC1=O (centres undefined),18.1%,22.7%,12.9%,8%,16.6%,21.6%
CC(=O)OC(Cc1ccc2ccccc2n1)(C(F)(F)F)C(F)(F)F,-17.6%,-16.1%,-8.05%,6.2%,5.5%,-24.5%
COc1cc(NC=C2C(=O)OC(C)(C)OC2=O)c(OC)c(C)c1OC,1.25%,-27.1%,-10.1%,0.5%,-22.9%,4.15%
Cn1ccnc1CCc1c(Cl)cccc1Cl,-19.9%,-21.4%,-47.1%,9.4%,-16.2%,-22.9%
CN(C)[C@@H]1C(=O)C(C(=O)NCNC2CC(C)(C)N(O)C(C)(C)C2)=C(O)C2(O)C(=O)C3=C(O)c4c(O)cccc4[C@@](C)(O)C3CC12 (some centres undefined),-1.2%,30.6%,2.55%,-37%,-22.1%,24.6%
CCCCNC(C(=O)c1ccccc1)c1ccccc1 (centres undefined),4.85%,17.1%,0.45%,-16.6%,13.9%,26.4%
CCOC(=O)C1=C(C(=O)c2ccccc2)C(c2ccc([N+](=O)[O-])cc2)C(C(=O)c2ccccc2)=C(C(=O)OCC)N1,-6.5%,1.6%,-4%,14.2%,-10.9%,7.5%
COC(=O)CCC(=O)c1cc(OC)c2cc3ccccc3cc2c1OC,9.2%,-10.4%,-2.55%,5.75%,-17.4%,-15.6%
Cc1ccc(S(=O)(=O)OC(c2ccccc2)c2ccccc2)cc1,-7.05%,-10.9%,-0.4%,-17.4%,0%,-28.8%
